Sampled rows, rich in hits. Any-hit rate of the full collection: about 3.9%.
N-glyco inh: N-linked glycosylation inhibition; D54 ERlucT glycosylation luciferase reporter, 24 h; percent of 100 nM tunicamycin response; reporter increase, % at 12.5 µM; 0.23% of 360,000 active;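 active = mean luciferase reporter signal, scaled so untreated is 0 and the glycosylation-blocking control 100, at or above a set limit in every replicate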;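 also: luciferase carries N-glycosylation sites so blocking glycosylation raises the light; 0% = median of neutral control wells and 100% = median of 100 nM tunicamycin wells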
Casp6 inh: blocks human caspase-6 cleavage activity. P55212. 0.53% of 350,000 active. purified caspase-6, Z-VEID-R110 cleavage fluorescence. AID 686996. inhibition, % at 12.5 µM;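 active = mean inhibition across replicates at least about 35%, with every replicate also reaching that limit, limit read from the data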;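 also: 0% = median of neutral control wells and 100% = no fluorescence left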
SUMO Mot1 rescue: inhibitors of SUMOylation pathway: yeast Mot1-301 growth rescue. S. cerevisiae Mot1-301 growth rescue, ATP luminescence, 38.5C; percent above DMSO median, 100 means doubled. AID 2716. growth rescue, % at 18.8 µM. 1% of 320,000 active;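 active = every valid replicate shows activation above 250% relative to neutral control wells; inactive = the rest, any valid replicate at or below 250%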;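 also: OY570 slx delta 5 strain wells were the positive control but not used for scaling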
CDK5 p35 inh: blocks human CDK5/p35 kinase activity. AID 488839. inhibition, % at 10 µM. Recombinant CDK5/p35, ADP-Glo luminescence, 60 min. 0.01% of 330,000 active;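 active = highest replicate inhibition of at least 50% and at least 75% of replicates reaching 50%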;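 also: plate controls were DMSO neutral control for no effect and GW8510 at 10 µM for full effect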
ALR inh: blocks human ALR sulfhydryl oxidase activity. purified ALR, DTT oxidation, H2O2 HRP-luminol luminescence. AID 485317. P55789. inhibition, % (no concentration beside the values). 3.8% of 290,000 active;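 active = mean replicate inhibition above about 79%, with every replicate also reaching it, limit read from the data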
NSD2 HMT inh: NSD2 (human) methyltransferase inhibition; NSD2 peptide methylation, AlphaScreen, 120 min; inhibition, % at 12.5 µM; 0.54% of 310,000 active; AID 743445; in the data active = inhibition above about 50%
Target sequence (O96028 whole entry, looked up): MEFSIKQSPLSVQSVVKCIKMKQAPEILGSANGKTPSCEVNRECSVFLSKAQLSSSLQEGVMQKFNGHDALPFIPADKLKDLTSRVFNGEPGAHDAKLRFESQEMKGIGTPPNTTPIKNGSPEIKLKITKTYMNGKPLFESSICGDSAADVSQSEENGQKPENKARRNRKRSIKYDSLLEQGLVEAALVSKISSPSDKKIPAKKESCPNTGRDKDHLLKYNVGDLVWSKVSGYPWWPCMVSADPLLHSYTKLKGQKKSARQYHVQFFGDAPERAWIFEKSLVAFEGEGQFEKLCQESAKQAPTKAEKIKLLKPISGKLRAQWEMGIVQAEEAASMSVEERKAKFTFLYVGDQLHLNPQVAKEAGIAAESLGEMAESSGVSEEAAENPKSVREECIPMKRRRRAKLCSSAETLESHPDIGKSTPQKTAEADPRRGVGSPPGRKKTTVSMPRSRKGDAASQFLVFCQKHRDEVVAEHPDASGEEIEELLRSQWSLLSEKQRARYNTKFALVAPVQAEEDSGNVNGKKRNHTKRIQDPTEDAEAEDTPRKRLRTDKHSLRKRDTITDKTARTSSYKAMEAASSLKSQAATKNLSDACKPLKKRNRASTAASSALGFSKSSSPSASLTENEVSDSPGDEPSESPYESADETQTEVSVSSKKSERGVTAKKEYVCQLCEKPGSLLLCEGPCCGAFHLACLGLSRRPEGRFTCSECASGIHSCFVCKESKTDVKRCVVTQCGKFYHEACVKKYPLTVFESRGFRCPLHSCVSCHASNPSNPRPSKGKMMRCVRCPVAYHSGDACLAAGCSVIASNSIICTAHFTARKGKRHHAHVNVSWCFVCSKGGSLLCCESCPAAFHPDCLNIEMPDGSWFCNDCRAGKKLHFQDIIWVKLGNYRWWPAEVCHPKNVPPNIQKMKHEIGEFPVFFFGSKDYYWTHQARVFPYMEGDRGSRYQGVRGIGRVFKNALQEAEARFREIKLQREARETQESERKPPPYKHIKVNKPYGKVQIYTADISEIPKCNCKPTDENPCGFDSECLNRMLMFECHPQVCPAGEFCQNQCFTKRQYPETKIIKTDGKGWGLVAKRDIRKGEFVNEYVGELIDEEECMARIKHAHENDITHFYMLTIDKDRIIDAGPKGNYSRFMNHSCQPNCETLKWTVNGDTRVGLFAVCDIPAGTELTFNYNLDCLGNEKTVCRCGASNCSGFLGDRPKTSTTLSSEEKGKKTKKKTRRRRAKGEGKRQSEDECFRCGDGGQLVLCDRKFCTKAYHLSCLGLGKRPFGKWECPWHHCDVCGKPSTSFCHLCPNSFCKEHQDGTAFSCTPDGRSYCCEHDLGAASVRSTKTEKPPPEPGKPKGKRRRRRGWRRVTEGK
* = called active by the depositor.

Screening COC(=O)CCc1nc2ccccc2[nH]c1=O returned N-glyco inh 1.0, SUMO Mot1 rescue -1.8, CDK5 p35 inh -0.2, ALR inh -3.0 and NSD2 HMT inh 0.4.
NC(=O)C1CCN(C(=O)c2cccc(S(=O)(=O)N3CCc4ccccc4C3)c2)CC1 was read as N-glyco inh 0.6, Casp6 inh 2.0, SUMO Mot1 rescue 1.5, CDK5 p35 inh 0.7, ALR inh 3.2 and NSD2 HMT inh -1.5.
For C[C@@H]1CCCCO[C@@H](CN(C)S(C)(=O)=O)[C@H](C)CN([C@@H](C)CO)C(=O)c2cc(NC(=O)C3CCCCC3)ccc2O1 the results were Casp6 inh 25.0.
For COC(=O)C1=C(O)/C(=C\c2ccc(O)c(OC)c2)N=C1C the results were N-glyco inh 3.3, SUMO Mot1 rescue 253.3, CDK5 p35 inh 1.2, ALR inh 98.9* and NSD2 HMT inh 6.4.
For COc1cccc(S(=O)(=O)N2C[C@@H](O)COC[C@H]3O[C@@H](CC(=O)N4CCN(C)CC4)CC[C@@H]32)c1 the results were Casp6 inh -3.0.
Screening COC(=O)c1ccc(CSc2cc(C)c3ccccc3n2)o1 returned N-glyco inh 2.1, Casp6 inh 2.7, CDK5 p35 inh -0.8, ALR inh 3.9 and NSD2 HMT inh -1.3.
Screening O=C(COc1ccccc1)Nc1nnc(-c2ccco2)o1 returned N-glyco inh 0.8, Casp6 inh -1.4, SUMO Mot1 rescue 5.8, CDK5 p35 inh -0.4, ALR inh inconclusive and NSD2 HMT inh -1.2.
For C=CCSc1nc(O)c(C2OC(=O)c3c2ccc(OC)c3OC)c(=O)n1-c1ccccc1 (stereo unspecified) the results were N-glyco inh 0.1, Casp6 inh 1.1, SUMO Mot1 rescue 9.0, CDK5 p35 inh 0.2, ALR inh 97.3* and NSD2 HMT inh 6.4.
COc1ccc(/C=N/NC(=O)c2cccc(NC(=O)c3ccccc3Cl)c2)cc1OC was read as N-glyco inh 0.6, Casp6 inh 0.1, SUMO Mot1 rescue 218.5, CDK5 p35 inh -0.1, ALR inh -3.4 and NSD2 HMT inh -6.7.
`COc1ccccc1-c1cn(CC[C@H]2CC[C@H](NC(=O)C3CCCC3)[C@@H](CO)O2)nn1` gave Casp6 inh -3.9.
O=C(NCC(c1ccco1)N1CCN(c2ccc(F)cc2)CC1)OCc1ccccc1 (stereo unspecified) was read as N-glyco inh -1.2, Casp6 inh -2.1, SUMO Mot1 rescue 33.7, CDK5 p35 inh -5.4, ALR inh 15.5 and NSD2 HMT inh -2.3.
`Cc1ccsc1/C=N/Nc1nc2ccccc2s1` gave N-glyco inh -14.6, Casp6 inh -0.4, SUMO Mot1 rescue 7.3, CDK5 p35 inh -0.5 and NSD2 HMT inh -0.1.
For Cc1cccc2nc(-c3ccco3)c(Nc3ccccc3)n12 the results were N-glyco inh -5.0, Casp6 inh 2.4, SUMO Mot1 rescue 11.2, CDK5 p35 inh 1.8 and NSD2 HMT inh 1.1.
`CC(=N\Nc1ccc(Cl)cc1)/C(=N/O)C(=O)Nc1ccccc1` gave N-glyco inh -1.3, SUMO Mot1 rescue 256.2*, CDK5 p35 inh 0.0, ALR inh 98.7* and NSD2 HMT inh 18.6.
O=C(CN1CCN(c2ccc(F)cc2)CC1)OCc1ccccc1 was read as N-glyco inh 2.2, SUMO Mot1 rescue 500.3, CDK5 p35 inh -0.4, ALR inh 91.7* and NSD2 HMT inh -0.8.
For O=C(C1CCCC1)N1CCCCN2[C@H](CO)[C@H](c3ccc(-c4cccc(F)c4)cc3)[C@@H]2C1 the results were Casp6 inh -0.8.
Screening COC(=O)C1C2CC3c4[nH]c5cc(OC)ccc5c4CCN3CC2CC(OC2CCCCO2)C1OC (stereo unspecified) returned N-glyco inh -0.3, Casp6 inh 12.8 and NSD2 HMT inh 4.5.
For O=C(O)c1ccccc1NC(c1ccccc1)c1ccc2cccnc2c1O (stereo unspecified) the results were N-glyco inh 5.7, Casp6 inh 11.9 and CDK5 p35 inh 8.2.
For N#C[C@H]1C(O)C(O)c2ccccc2N1C(=O)c1ccccc1 (stereo partly specified) the results were N-glyco inh -2.5, Casp6 inh -3.7, SUMO Mot1 rescue 716.3*, CDK5 p35 inh 2.1 and ALR inh -20.2.
C[C@@H]1CN([C@@H](C)CO)C(=O)Cc2cc(NC(=O)Nc3ccccc3)ccc2O[C@H]1CN(C)S(=O)(=O)c1ccccc1 was read as Casp6 inh 2.6.
Screening C=CCn1c(SCC(=O)c2ccc(O)c(O)c2)nnc1-c1ccccc1OC returned N-glyco inh -4.0, Casp6 inh 17.7, SUMO Mot1 rescue -9.1, CDK5 p35 inh 0.8 and ALR inh 64.4.
`NC(=O)SCC(=O)Nc1ccc(Cl)c(Cl)c1` gave N-glyco inh 2.6, SUMO Mot1 rescue inactive, CDK5 p35 inh 1.8, ALR inh 98.5* and NSD2 HMT inh 3.5.
O=C(NC1CCCCC1)[C@@H]1[C@@H](CO)[C@@H]2Cn3c(cccc3=O)[C@@H]2N1CC1CCOCC1 was read as Casp6 inh 0.1.
Screening COc1ccc(C(=O)C=Cc2ccc(OCc3ccccc3)c(OC)c2)cc1OC returned N-glyco inh 51.5*, Casp6 inh 0.8 and NSD2 HMT inh 0.1.
`COc1ccccc1-c1nc(C(=O)NCC2CCCO2)cc2c1[nH]c1ccccc12` (stereo unspecified) gave N-glyco inh 6.4, SUMO Mot1 rescue -4.8, CDK5 p35 inh 4.3 and ALR inh 98.2*.
For CO[C@@H]1CC[C@H]2CCN(C)C(=O)[C@@H](C)N(C)C(=O)c3cc(C#N)ccc3OC[C@@H]1O2 the results were Casp6 inh 4.0.
CCn1c(-c2ccc(Cl)cc2)n[nH]c1=S was read as N-glyco inh -0.2, SUMO Mot1 rescue 177.4, CDK5 p35 inh 0.0, ALR inh 97.7* and NSD2 HMT inh 1.4.
Screening COc1ccc(C2c3[nH]c4ccccc4c3C[C@H]3C(=O)N(c4ccccc4C(=O)N4CCC(C(=O)O)CC4)C(=O)N23)cc1 (stereo partly specified) returned N-glyco inh 1.7, Casp6 inh -1.5, SUMO Mot1 rescue 342.5*, CDK5 p35 inh -1.9 and ALR inh 10.1.
Cc1cccc(S(=O)(=O)N2CC[C@@H]3[C@H](CO)N(C)c4ccc(-c5ccc(C#N)cc5)cc4[C@@H]32)c1 was read as Casp6 inh 0.5.
Screening Cc1cc(C(=O)C(=O)O)c(C)n1-c1ccc(Cl)c(Cl)c1 returned N-glyco inh 1.5, Casp6 inh -2.4, SUMO Mot1 rescue 6.6, CDK5 p35 inh -2.6, ALR inh 95.4* and NSD2 HMT inh 0.0.
Screening CCCC#Cc1ccc([C@@H]2[C@H](CO)N3C(=O)CN(C(=O)Nc4cccc(F)c4)C[C@@H]23)cc1 returned Casp6 inh 1.2.
`COc1ccc(N2CCN(C(=O)CCC(=O)N3Cc4ccccc4Oc4ncccc43)CC2)cc1` gave N-glyco inh -1.0, Casp6 inh -2.5, SUMO Mot1 rescue 3.1, CDK5 p35 inh 0.0, ALR inh 90.2* and NSD2 HMT inh 6.0.
`COc1cc(/C=N/NC(=O)c2cccc(N3CCCC3=O)c2)ccc1O` gave N-glyco inh 1.1, Casp6 inh 3.1, SUMO Mot1 rescue -3.7, CDK5 p35 inh -10.6, ALR inh 99.5* and NSD2 HMT inh 6.7.

High-throughput results: PubChem, Broad Institute
